# Inconclusive results are not listed. Calls of active or inactive are those of the source. Calls follow the shape of the full dose curve.
# Target: 5-hydroxytryptamine receptor 2A (Homo sapiens) (UniProt P28223)
# Assay: 5-hydroxytryptamine receptor 2A (HTR2A) small molecule agonists, cell-based qHTS assay (AID 1963587); also: nearly all actives have a fitted effect of over 30% in size
# Conditions: HTR2A-CHO cells, calcium flux fluorescence, agonist mode; series mostly up to 76.8 µM; activation: at the top concentration
# From the text: National Center for Advancing Translational Sciences [NCATS]
# Division of Preclinical Innovation [DPI]
# U.S. Environmental Protection Agency [EPA]
# National Institutes of Environmental Health Sciences [NIEHS]
# National Toxicology Program [NTP]
# U.S. Food and Drug Administration [FDA]
# The HTR2A receptor is a subtype of the 5-HT2 receptor that belongs to the serotonin receptor family and is a G protein-coupled receptor (GPCR). The HTR2A-CHO cell line stably expressing human 5-hydroxytryptamine receptor 2A (HTR2A) can be used for screening agonists of interactions between 5-HT2 and its ligands. The HTR2A-CHO calcium flux assay is a homogeneous fluorescence-based assay for detecting the intracellular calcium level using FDSS kinetic plate reader system.
# HTR2A-CHO cells were dispensed at 2000 cells/3uL/well in 1536-well black-clear bottom plates using a Multidrop Dispenser. After the assay plates were incubated at a 37 C/5% CO2 incubator for 18 h, 3 uL of Dye Loading Buffer was transferred to the assay plate by a Flying Reagent Dispenser. The assay plates were incubated at 37 C for 1h. For agonist mode, 23 nL of compounds dissolved in DMSO, positive controls or DMSO only was transferred to the assay plate by a pin tool. The fluorescence intensity in the plates was measured using FDSS 7000EX kinetic plate reader for 2 min at 1 sec intervals.
# % is scaled to controls: 0 for no effect and ±100 for the full control effect.
# 5-hydroxytryptamine receptor 2A (Homo sapiens), sequence (P28223 whole entry, looked up): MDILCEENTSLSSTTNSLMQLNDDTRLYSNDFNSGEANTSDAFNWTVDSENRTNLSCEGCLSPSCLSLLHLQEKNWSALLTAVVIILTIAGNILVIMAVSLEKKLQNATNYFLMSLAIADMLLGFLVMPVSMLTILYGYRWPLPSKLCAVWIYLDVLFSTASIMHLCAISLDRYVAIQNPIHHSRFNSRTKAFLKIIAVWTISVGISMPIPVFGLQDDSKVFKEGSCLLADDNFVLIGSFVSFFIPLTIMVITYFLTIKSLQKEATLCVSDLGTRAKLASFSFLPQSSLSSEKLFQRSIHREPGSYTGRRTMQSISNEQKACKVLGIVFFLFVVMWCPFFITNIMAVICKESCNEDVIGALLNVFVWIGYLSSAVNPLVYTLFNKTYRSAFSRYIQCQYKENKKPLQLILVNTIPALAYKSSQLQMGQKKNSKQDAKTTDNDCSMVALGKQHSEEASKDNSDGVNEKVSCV
SMILES,activation,Potency
CC(=O)c1ccccc1N,3.07% (inactive),–
O=S(=O)(O)c1ccccc1O,4.83% (inactive),–
Oc1ccc(Cl)cc1Sc1cc(Cl)ccc1O,2.99% [at 35.6 µM] (inactive),–
C1C[C@@H]2[C@H]3CC[C@H](C3)[C@@H]2C1,0.557% (inactive),–
CC(C)OC(=O)CCCCC(=O)OC(C)C,1.86% (inactive),–
CC/C=C/CCO,4.49% (inactive),–
C[C@H]1C[C@H](O)c2ccsc2S1(=O)=O,0.115% [at 35.6 µM] (inactive),–
CC(C)(O)C#CC(C)(C)O,2.1% (inactive),–
Cc1ccc(N)cc1[N+](=O)[O-],-0.259% (inactive),–
C/C=C(\C)C(=O)OCc1ccccc1,-8.8% (inactive),–
CC1=C(O)C(=O)C(C)O1 (stereo not given),2.32% (inactive),–
O=C(O)[C@@H]1[C@H]2C[C@H]3c4[nH]c5ccccc5c4CCN3C[C@@H]2CC[C@@H]1O,16.2% [at 35.6 µM] (inactive),–
CCSC(=O)N(CC)CC,-0.182% (inactive),–
C[N+]1([O-])CCOCC1,0.268% (inactive),–
CO[Si](CCCNCCNCCN)(OC)OC,-3.04% (inactive),–
CCCCCCCCCCCCOCC1CO1 (stereo not given),–,inactive
CCCCCCN,1.18% (inactive),–
Nc1ccccc1S(=O)(=O)O,-0.755% (inactive),–
Oc1cc(O)c2c(c1)O[C@H](c1ccc(O)c(O)c1)[C@H](O)C2,-1.9% [at 35.6 µM] (inactive),–
Nc1cccc2c1CN(C1CCC(=O)NC1=O)C2=O (stereo not given),-10.6% [at 35.6 µM] (inactive),–

SMILES,activation,Potency
c1ccc(CNc2ncnc3c2ncn3C2CCCCO2)cc1 (stereo not given),1.87% (inactive),–
COc1c(Cl)ccc(Cl)c1C(=O)O,–,inactive
Cc1cn([C@H]2C[C@H](F)[C@@H](CO)O2)c(=O)[nH]c1=O,2.74% [at 35.6 µM] (inactive),–
O=C(O)c1cccc(C[C@@H]2COc3ccc(OCc4nc5cc(F)ccc5s4)cc3[C@@H]2O)c1,-0.0052% (inactive),–
CC/C=C\CCOC(=O)CC,3.71% (inactive),–
CC(C#N)(CCC(=O)O)N=NC(C)(C#N)CCC(=O)O (stereo not given),0.434% (inactive),–
O=C(O)/C=C/c1ccc(Cn2ccnc2)cc1,-0.771% [at 35.6 µM] (inactive),–
C=CC(C)(O)CC/C=C(/C)CCC=C(C)C (stereo not given),-0.371% (inactive),–
CC(C)CCCCCOC(=O)CCS,-2.08% (inactive),–
CN1CCCC1=O,–,inactive
C1CCC(SSC2CCCCC2)CC1,-1.06% (inactive),–
C=CCCCCCCCC,2.86% (inactive),–
CC(C)CCCCCCCCCCCCCCC(=O)O,-0.421% (inactive),–
CCC(O)CO (stereo not given),-0.962% (inactive),–
N[C@@H](CSSC[C@H](N)C(=O)O)C(=O)O,4.74% [at 0.292 µM] (inactive),–
CC1=CCC(C(C)(C)O)CC1 (stereo not given),–,inactive
ON(Cc1ccccc1)Cc1ccccc1,-5.69% (inactive),–
CC(C)CC(O)CC(C)C,-1.28% (inactive),–
N[C@H](C(=O)O)c1ccc(O)cc1,-0.912% [at 15.9 µM] (inactive),–
CC12CC3CC(C)(C1)CC(N)(C3)C2,0.301% [at 35.6 µM] (inactive),–

# Reference: PubChem BioAssay (Tox21)
